Data published in PubChem BioAssay AID651658 (Broad Institute, 2012).
In all, about 340,000 compounds went through this assay and about 5,100 (1.5%) were called active. The entries come from a sample that favours actives as a whole. Unmarked numbers belong to inactive results.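 Rule for the calls: active = mean Tm shift, scaled 0 neutral to 100 positive control, at about 1.3% or above, every replicate too (limit read from the data); inconclusive = no clear call, values can overlap the other calls; inactive = the rest.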

Target: Fibroblast growth factor 22 (Homo sapiens) (UniProt Q9HCT0)
Test: binders of human FGF22 protein, primary screen, FGF22 synaptogenesis inhibitor project, biophysical, thermal shift, single point (AID 651658)
Settings: recombinant FGF22 thermal shift, SYPRO orange fluorescence, at 9.99 µM, active compounds read high

Chain of Fibroblast growth factor 22 (Homo sapiens) (Q9HCT0 whole entry, looked up): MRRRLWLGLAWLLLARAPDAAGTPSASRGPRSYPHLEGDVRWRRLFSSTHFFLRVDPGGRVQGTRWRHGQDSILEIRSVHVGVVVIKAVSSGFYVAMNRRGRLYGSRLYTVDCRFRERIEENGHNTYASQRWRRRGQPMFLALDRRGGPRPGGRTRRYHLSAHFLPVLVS

With `Cc1ccc(-c2cc(C(=O)N3CCC4(CC3)OCCO4)no2)cc1` the activity (Tm shift, normalised) was 43.1% (active).
With `C[C@]12CCCCC1=CC(=O)C1C2CC[C@@]2(C)C1C[C@@H](F)[C@@H]2O` (stereo not given in full) the activity (Tm shift, normalised) was 43.1% (active).
For `C/C=C/c1ccc(C2[C@@H]3CN(Cc4cncnc4)C[C@H]2N3)cc1` (stereo not given in full), the activity (Tm shift, normalised) was -0.323% [percent of sucrose octasulfate shift, DMSO zero].
With `CC=C(C)C(=O)OC1CCN2CC=C(COC(=O)C(O)(C(C)OC)C(C)(C)O)C12` (stereo not given) the activity (Tm shift, normalised) was 43.1% (active).
In the case of `CC(CC(C#N)(c1ccccc1)c1ccccc1)N1CCCCC1` (stereo not given), the activity (Tm shift, normalised) is reported as 43.4% (active).
`C/C=C/c1ccc(C2[C@@H]3CN(S(C)(=O)=O)C[C@H]2N3)cc1` (stereo not given in full) was tested, and the activity (Tm shift, normalised) was 0.016% [percent of sucrose octasulfate shift, DMSO zero].

Point of comparison: `Cc1cccc(-n2c(C)nc3cc(C(=O)N4CCC5(CC4)OCCO5)ccc32)c1`, activity (Tm shift, normalised) 0.173%. Against it:
- O=C(c1ccccc1[N+](=O)[O-])N1CCC2(CC1)OCCO2 — lower, -0.032%
- COc1cccc(-c2ccc3n(c2=O)C[C@@H]2[C@@H](CO)[C@H](C(=O)O)[C@H]3N2C(=O)c2cnccn2)c1 — lower, -0.051%
- C[C@]12CCC3C(CC[C@H]4[C@H](O)[C@H](O)CC[C@]34C)C1CCC2=O (stereo not given in full) — higher, 42.7%
- COC(=O)[C@@H]1[C@@H](CO)[C@@H]2Cn3c(ccc(C4=CCCCC4)c3=O)[C@H]1N2CC1CC1 — lower, 0.126%
- COc1cccc(-c2ccc3n(c2=O)C[C@H]2[C@H](CO)[C@@H](C(=O)O)[C@@H]3N2C(=O)c2cnccn2)c1 — lower, -0.009%
- O=C(O)[C@H]1[C@H](CO)[C@H]2Cn3c(ccc(-c4ccccc4)c3=O)[C@@H]1N2S(=O)(=O)c1ccccc1F — lower, 0.019%
- COC(=O)[C@@H]1[C@@H](CO)[C@@H]2Cn3c(ccc(-c4ccc(F)cc4)c3=O)[C@H]1N2C(C)=O — lower, -0.001%
- COC(=O)[C@H]1[C@H](CO)[C@H]2Cn3c(ccc(-c4cccc(F)c4)c3=O)[C@@H]1N2Cc1ccccc1 — lower, -0.258%
- c1ccc(C(CN2CCCCC2)c2ccccc2)cc1 — lower, -0.37%
- O=C(c1ccccc1)C(O)(CN1CCCCC1)c1ccccc1 (stereo not given) — lower, -0.158%
- O=C(Cc1ccccc1)N1CCCCN2[C@H](CO)[C@H](c3ccc(C#Cc4ccccc4)cc3)[C@H]2C1 — lower, -0.682%
- CCN(CC)C(=O)[C@@H]1C=C2c3cccc4[nH]c(Br)c(c34)C[C@H]2N(C)C1 — lower, 0.114%
- COC(=O)[C@H]1[C@H](CO)[C@H]2Cn3c(ccc(-c4ccccc4F)c3=O)[C@@H]1N2C(=O)C1CCC1 — lower, 0.081%
